Screens deposited in PubChem BioAssay by The Scripps Research Institute Molecular Screening Center.
An excerpt weighted towards active compounds, which were near 0.9% of everything screened.
TR-FRET SRC-2 ct – counter-screen for PPARgamma SRC-2 recruitment agonists: TR-FRET artefact; hits give high values; TR-FRET ratio at 8 µM; 0.4% of 200,000 active
PPARg SRC-3 ag – PPARgamma-driven SRC-3 recruitment agonism | biochemical PPARgamma/SRC-3 coactivator recruitment assay | 0.26% of 200,000 active | activation, % at 8 µM | P37231; in the data active = activation above about 23%;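 also: 0% = DMSO and 100% = reference agonist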
PPARg SRC2 recr – promotes SRC-2 coactivator recruitment by human PPARgamma; P37231; activation, % at 8 µM; PPARgamma LBD-SRC-2 recruitment, biochemical; 0.34% of 200,000 active; in the data active = activation above about 22%;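 also: 0% = vehicle and 100% = reference agonist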
PPARg SRC-1 ag – promotes SRC-1 coactivator recruitment by human PPARgamma; P37231; PPARgamma-SRC-1 coactivator recruitment biochemical assay; activation, % at 8 µM; 0.41% of 200,000 active; AID 631; in the data active = activation above about 19%;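 also: 0% = DMSO and 100% = reference agonist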
SRC1 TRFRET art – TR-FRET artefact, counter-screen to PPARgamma/SRC-1 agonist assay; TR-FRET detection artefact counter-screen, emission ratio; hits give high values; TR-FRET ratio at 8 µM; 0.34% of 99,000 active; in the data active = TR-FRET ratio above about 2300
SRC3 TRFRET art – counter-screen for PPARgamma SRC-3 recruitment agonists: TR-FRET artefact; PPARgamma/SRC-3 format; hits give high values; TR-FRET ratio at 8 µM; 0.39% of 99,000 active; AID 1048
PPARg SRC2 ag – human PPARgamma SRC-2 recruitment agonism, confirmation. shares compounds with PPARg SRC-3 ag. biochemical SRC-2 recruitment by PPARgamma. activation, % at 8 µM. 52% of 790 active. AID 1297; in the data active = activation above about 22%;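 also: 0% = vehicle alone and 100% = reference agonist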
PPARg SRC1 ag – confirmation of agonists of SRC-1 recruitment by human PPARgamma | shares compounds with PPARg SRC-3 ag | PPARgamma–SRC-1 coactivator recruitment biochemical assay | activation, % at 8 µM | 43% of 790 active; in the data active = activation above about 20%;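 also: 0% = vehicle wells and 100% = reference agonist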
PPARg SRC3 conf – confirmation of agonists of SRC-3 recruitment by human PPARgamma; shares compounds with PPARg SRC-3 ag; biochemical PPARgamma-SRC-3 coactivator recruitment, agonist mode; activation, % at 8 µM; 29% of 790 active; in the data active = activation above about 24%;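 also: 0% = vehicle wells and 100% = reference agonist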
Numbers without * were called inactive. Rule as the data show it, unless noted: active = TR-FRET ratio above about 2000; inactive = the rest.

CC(=O)Nc1c(O)nc(SCC(=O)Nc2cccc(C)c2)[nH]c1=O was read as TR-FRET SRC-2 ct 1625, PPARg SRC-3 ag 2, PPARg SRC2 recr 0 and PPARg SRC-1 ag -1.
`O=[N+]([O-])c1ccc(C2Nc3cccc4cccc(c34)N2)cc1` gave TR-FRET SRC-2 ct 1698, PPARg SRC-3 ag 7, PPARg SRC2 recr 17, PPARg SRC-1 ag 21*, SRC1 TRFRET art 1856, SRC3 TRFRET art 1578, PPARg SRC2 ag 5, PPARg SRC1 ag 1 and PPARg SRC3 conf 3.
CS(=O)(=O)c1ccc(N2CCN(C3CC(=O)NC3=O)CC2)cc1 (stereo unspecified) was read as TR-FRET SRC-2 ct 1416, PPARg SRC-3 ag 1, PPARg SRC2 recr 0 and PPARg SRC-1 ag 1.
`Cn1cc(Cl)c(-c2n[nH]c(=S)n2-c2ccccc2)n1` gave TR-FRET SRC-2 ct 2159*, PPARg SRC-3 ag 21, PPARg SRC2 recr 35*, PPARg SRC-1 ag 30*, SRC1 TRFRET art 2497*, SRC3 TRFRET art 2184*, PPARg SRC2 ag 27*, PPARg SRC1 ag 16 and PPARg SRC3 conf 18.
Screening Nc1nc(SCC(=O)N2CCCc3ccccc32)n(-c2ccccc2)n1 returned TR-FRET SRC-2 ct 1415, PPARg SRC-3 ag -3, PPARg SRC2 recr 3 and PPARg SRC-1 ag 3.
`COc1cccc(C2C(C(=O)c3ccc(C)o3)=C(O)C(=O)N2CCCN(C)C)c1` (stereo unspecified) gave TR-FRET SRC-2 ct 1772, PPARg SRC-3 ag 8, PPARg SRC2 recr 7 and PPARg SRC-1 ag 0.
Screening CCOC(=O)C1CCN(C(=O)Cc2c(C(=O)O)n(C)c3ccccc23)CC1 returned TR-FRET SRC-2 ct 1539, PPARg SRC-3 ag 3, PPARg SRC2 recr 0 and PPARg SRC-1 ag -3.
`COc1ccc(OC)c(/C=C2\S/C(=N/NC(=O)c3ccc4ccccc4c3)NC2=O)c1` gave TR-FRET SRC-2 ct 1677, PPARg SRC-3 ag 0, PPARg SRC2 recr -1, PPARg SRC-1 ag 2, SRC1 TRFRET art 1639 and SRC3 TRFRET art 1560.
C=CCn1c(SCC(=O)Nc2ccccc2)nnc1-c1cccc(S(=O)(=O)N2CCOCC2)c1 was read as TR-FRET SRC-2 ct 1730, PPARg SRC-3 ag 0, PPARg SRC2 recr 6 and PPARg SRC-1 ag 11.
`COc1ccc(C(CC(=O)Nc2ccc(Cl)cc2F)NC(=O)C(F)(F)F)cc1` (stereo unspecified) gave TR-FRET SRC-2 ct 1618, PPARg SRC-3 ag 8, PPARg SRC2 recr 2, PPARg SRC-1 ag 19*, PPARg SRC2 ag 4, PPARg SRC1 ag 4 and PPARg SRC3 conf 4.
COc1ccccc1CNC(=O)COc1ccc2c(c1)CCC2 was read as TR-FRET SRC-2 ct 1606, PPARg SRC-3 ag 0, PPARg SRC2 recr -5, PPARg SRC-1 ag 6, SRC1 TRFRET art 1927 and SRC3 TRFRET art 1719.
For COc1ccccc1OCc1nnc(SCC(=O)c2cc(Cl)ccc2OC)o1 the results were TR-FRET SRC-2 ct 1598, PPARg SRC-3 ag 4, PPARg SRC2 recr 3 and PPARg SRC-1 ag 5.
Screening C/C(=N\NC(=O)c1ccc(O)cc1)c1ccc2c(c1)Nc1ccccc1S2 returned TR-FRET SRC-2 ct 1763, PPARg SRC-3 ag 14, PPARg SRC2 recr 27*, PPARg SRC-1 ag 17, SRC1 TRFRET art 1994, SRC3 TRFRET art 1673, PPARg SRC2 ag 10, PPARg SRC1 ag 6 and PPARg SRC3 conf 7.
For CN1CCc2nc3sc(C(=O)NCc4ccccc4)c(N)c3cc2C1 the results were TR-FRET SRC-2 ct 1733, PPARg SRC-3 ag 16, PPARg SRC2 recr 24*, PPARg SRC-1 ag 13, SRC1 TRFRET art 2218, SRC3 TRFRET art 1839, PPARg SRC2 ag 6, PPARg SRC1 ag 6 and PPARg SRC3 conf 7.
Screening Cc1ccccc1OCc1nnc(SCC(=O)Nc2c(C)n(C)n(-c3ccccc3)c2=O)n1-c1ccccc1 returned TR-FRET SRC-2 ct 1598, PPARg SRC-3 ag 1, PPARg SRC2 recr 2, PPARg SRC-1 ag 4, SRC1 TRFRET art 1841 and SRC3 TRFRET art 1574.
Screening Cn1cccc1C(=O)NC(=O)COC(=O)c1ccccc1Sc1ccccc1C#N returned TR-FRET SRC-2 ct 3090*, PPARg SRC-3 ag 29*, PPARg SRC2 recr 22*, PPARg SRC-1 ag 24*, PPARg SRC2 ag 19, PPARg SRC1 ag 19 and PPARg SRC3 conf 10.
COCCCNc1oc(-c2cccs2)nc1S(=O)(=O)c1ccc(C)cc1 was read as TR-FRET SRC-2 ct 1478, PPARg SRC-3 ag 33*, PPARg SRC2 recr -2, PPARg SRC-1 ag 15, SRC1 TRFRET art 1713, SRC3 TRFRET art 1632, PPARg SRC2 ag 2, PPARg SRC1 ag 14 and PPARg SRC3 conf 16.
`Cc1ccc(S(=O)(=O)c2nc(-c3cccs3)oc2SCC(N)=O)cc1` gave TR-FRET SRC-2 ct 1927, PPARg SRC-3 ag 16, PPARg SRC2 recr 31*, PPARg SRC-1 ag 12, PPARg SRC2 ag 32*, PPARg SRC1 ag 32* and PPARg SRC3 conf 21.
`CCCCn1c(=S)[nH]c2c(oc3ccc(Cl)cc32)c1=O` gave TR-FRET SRC-2 ct 1792, PPARg SRC-3 ag 18, PPARg SRC2 recr 17, PPARg SRC-1 ag 22*, PPARg SRC2 ag 12, PPARg SRC1 ag 5 and PPARg SRC3 conf 11.
Screening O=C(Nn1c(O)c(C=C2N=c3ccccc3=N2)sc1=S)c1ccccc1Cl returned TR-FRET SRC-2 ct 1641, PPARg SRC-3 ag 30*, PPARg SRC2 recr 19, PPARg SRC-1 ag 12, PPARg SRC2 ag 26*, PPARg SRC1 ag 21* and PPARg SRC3 conf 16.
Screening COc1cc(C2C(C(C)=O)=C(O)C(=O)N2CCc2c[nH]c3ccccc23)ccc1O (stereo unspecified) returned TR-FRET SRC-2 ct 1653, PPARg SRC-3 ag 9, PPARg SRC2 recr 5, PPARg SRC-1 ag 19*, PPARg SRC2 ag 0, PPARg SRC1 ag 0 and PPARg SRC3 conf 3.
CCN1CCN(C(=O)CSc2cc(=O)n(CC)c3ccccc23)CC1 was read as TR-FRET SRC-2 ct 2006*, PPARg SRC-3 ag 41*, PPARg SRC2 recr 44*, PPARg SRC-1 ag 23*, PPARg SRC2 ag 26*, PPARg SRC1 ag 17 and PPARg SRC3 conf 18.
